These results are taken from PubChem BioAssay (EPA / NIEHS).

Experiment [1] can be described thus: Tanguay_ZF_120hpf_JAW_legacy: (Legacy) Oregon State University Tanguay Lab 120 Hour Post-fertilization zebrafish Assay for Jaw Malformation (AID 2283638). The gist of the method: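 Binary jaw-malformation call at 120 hpf by brightfield microscopy. Embryos (Tropical 5D strain, chorion removed at 4 hpf) were dosed statically at 6 hpf, one per well, at 28C with 0.64% DMSO. Embryos that died were not scored.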

The nature of experiment [2]: Tanguay_ZF_120hpf_OTIC_legacy: (Legacy) Oregon State University Tanguay Lab 120 Hour Post-fertilization zebrafish Assay for Otic Vesicle Malformation (AID 2283639). The essentials: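 Otic vesicle malformation is read as a yes/no morphology call at 120 hpf. Exposure is static at 28C with 0.64% (vol/vol) DMSO; embryos that die are excluded from non-mortality endpoints.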

Experiment [3] is described as follows: Tanguay_ZF_120hpf_BRAI_legacy: (Legacy) Oregon State University Tanguay Lab 120 Hour Post-fertilization zebrafish Assay for Brain Malformation (AID 2283641). The essentials:
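Binary brightfield scoring of brain malformation at 120 hpf in Tropical 5D larvae held under static exposure at 28C (0.64% v/v DMSO), non-mortality endpoints skipped if dead. Positive control: 5uM trimethyltin chloride; fit versus DMSO.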

Experiment [4] can be described thus: Tanguay_ZF_120hpf_PFIN_legacy: (Legacy) Oregon State University Tanguay Lab 120 Hour Post-fertilization zebrafish Assay for Pectoral Fin Malformation (AID 2283648).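 Also: each larva judged yes or no for fin defect by brightfield with dead larvae skipped.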 The essentials:
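Dechorionated Tropical 5D wild-type zebrafish embryos, one per well, statically exposed from 6 to 120 hpf at 28C with 0.64% DMSO final. Pectoral fin malformation scored present/absent by brightfield at 120 hpf; not scored in dead embryos.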

The nature of experiment [5]: Tanguay_ZF_120hpf_CFIN_legacy: (Legacy) Oregon State University Tanguay Lab 120 Hour Post-fertilization zebrafish Assay for Caudal Fin Malformation (AID 2283649). The gist of the method: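 Binary brightfield scoring of caudal fin defects at 120 hpf after static, light-shielded exposure at 28C from 6 hpf. Tropical 5D embryos, chorion removed with pronase at 4 hpf, final DMSO 0.64%.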

Experiment [6] is described as follows: Tanguay_ZF_120hpf_PIG_legacy: (Legacy) Oregon State University Tanguay Lab 120 Hour Post-fertilization zebrafish Assay for Pigmentation Malformation (AID 2283650). The essentials: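 Dechorionated Tropical 5D wild-type embryos, one per well from 6 hpf, statically exposed at 28C in the dark until 120 hpf, 0.64% DMSO final. Pigmentation scored present/absent by brightfield microscopy; dead embryos not scored; fitted versus DMSO.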

A short description of experiment [7]: Tanguay_ZF_120hpf_CIRC_legacy: (Legacy) Oregon State University Tanguay Lab 120 Hour Post-fertilization zebrafish Assay for Circulatory Malformation (AID 2283651). The gist of the method:
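Using wild-type Tropical 5D zebrafish, we exposed dechorionated embryos from 6 to 120 hpf in embryo medium with 0.64% DMSO. Circulatory defects were scored as present or absent; 5uM trimethyltin chloride served as positive control.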

The nature of experiment [8]: Tanguay_ZF_120hpf_SWIM_legacy: (Legacy) Oregon State University Tanguay Lab 120 Hour Post-fertilization zebrafish Assay for Swim Bladder Malformation (AID 2283654).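 Also: swim bladder malformation in each larva scored yes or no under brightfield.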 The essentials: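 Dechorionated wild-type Tropical 5D zebrafish embryos, one per well from 6 hpf, were statically exposed at 28C until 120 hpf in 0.64% DMSO. Swim bladder malformation scored as present/absent by brightfield microscopy; not scored in dead larvae.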

A short description of experiment [9]: Tanguay_ZF_120hpf_TRUN_legacy: (Legacy) Oregon State University Tanguay Lab 120 Hour Post-fertilization zebrafish Assay for Truncated Body (AID 2283655). The essentials: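 Binary presence/absence of truncated body is recorded at 120 hpf by brightfield, with non-mortality endpoints skipped after death. Exposure is static from 6 hpf in sealed dark plates at 28C, using dechorionated wild-type zebrafish, 0.64% DMSO.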

Experiment [10] in a line: Tanguay_ZF_120hpf_NC_legacy: (Legacy) Oregon State University Tanguay Lab 120 Hour Post-fertilization zebrafish Assay for Notochord and Tail Malformation (AID 2283656). The essentials: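 Dechorionated 5D zebrafish, 1/well from 6 hpf; static exposure to 120 hpf, 28C, sealed, dark; final DMSO 0.64% v/v. NC scored binary (present/absent); dead embryos not scored. Fit vs DMSO baseline, gain direction.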

Experiment [11] has as its system Thyroperoxidase (TPO), gene 54314. In words: CCTE_Simmons_AUR_rTPO: CCTE's Amplex UltraRed Assay for Thyroperoxidase (TPO) Inhibition, Simmons Lab (AID 2283662).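 As to AC50: potency for loss of signal meaning inhibition of peroxidase activity.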 The essentials: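 Endpoint is decreased Amplex UltraRed fluorescence after a 30-min, 37C reaction of rat thyroid microsomes with 300 uM H2O2. Eight test concentrations (5 nM–87.5 uM final) in 0.5% DMSO, three biological replicates each.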

Experiment [12] in a line: CCTE_Simmons_CellTiterGLO_HEK293T: Viability Assessment in CCTE's Assays for Thyroperoxidase (TPO) Inhibition, Simmons Lab (AID 2283665).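 Also: cells exposed to compound for 24 h before readout; actives reduce ATP signal below DMSO vehicle meaning cytotoxicity.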 The gist of the method:
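Cytotoxicity counter-screen: human HEK293T cells in low-serum (1% FBS) medium receive test chemical, 5 nM to 87.5 uM final, for 24 h; ATP is quantified by luciferase luminescence.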
A general note: ATP-based viability assays read luminescence as a measure of living cells.

Experiment [13] can be described thus: Tanguay_ZF_120hpf_TR_legacy: (Legacy) Oregon State University Tanguay Lab 120 Hour Post-fertilization zebrafish Assay for Touch Response (AID 2283667). The essentials:
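Tropical 5D wild-type zebrafish embryos statically exposed to 120 hpf at 28°C, sealed and dark-covered, 0.64% DMSO final; touch response scored as present/absent by brightfield microscopy at 120 hpf. Trimethyltin chloride 5 uM positive control; dead embryos not scored.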

A short description of experiment [14]: Tanguay_ZF_120hpf_SOMI_legacy: (Legacy) Oregon State University Tanguay Lab 120 Hour Post-fertilization zebrafish Assay for Somite Malformation (AID 2283647). The essentials: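 Binary somite-defect scoring at 120 hpf, omitted for embryos that died, in wild-type (Tropical 5D) zebrafish with chorion removed by pronase at 4 hpf; static exposure began 6 hpf, single embryos per well, 28C, 0.64% DMSO; fitted positive versus DMSO.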

Experiment [15] in a line: Tanguay_ZF_120hpf_PE_legacy: (Legacy) Oregon State University Tanguay Lab 120 Hour Post-fertilization zebrafish Assay for Pericardial Edema (AID 2283640). The essentials: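 Scoring was binary, by brightfield microscopy at 120 hpf, and skipped where mortality occurred. Wild-type embryos were kept under sealed, foil-covered static exposure at 28C in 0.64% (vol/vol) DMSO.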

Read-out in experiment [16]: kallikrein-3 (KLK3), KLK3 (gene 354)
The experiment can be described thus: LTEA_HepaRG_KLK3: Life Technologies and Expression Analysis (LTEA) Assay for kallikrein-3 (KLK3) using HepaRG (AID 2283652; active = hit-call score of the fitted dose curve at least 0.9, where 1 is the maximum; inactive = score below 0.9). Particulars: mRNA level, 48 h; actives raise or lower the signal. The gist of the method: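 Differentiated human HepaRG cells in serum-free induction medium exposed 48 h in duplicate, eight-point half-log series from 100 uM in 0.5% DMSO. KLK3 mRNA by qRT-PCR, normalised to ACTB, GAPDH, POLR2A; bidirectional fit versus DMSO.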

Read-out in experiment [17]: solute carrier (SLC22A6), SLC22A6 (gene 9356)
In words: LTEA_HepaRG_SLC22A6: Life Technologies and Expression Analysis (LTEA) Assay for solute carrier (SLC22A6) using HepaRG (AID 2283653; active = hit-call score of the fitted dose curve at least 0.9, where 1 is the maximum; inactive = score below 0.9). The conditions noted are these: mRNA level, 48 h; actives raise or lower the signal. The gist of the method:
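SLC22A6 transcript was measured by TaqMan qRT-PCR, normalized to three housekeeping genes, after 48 h duplicate exposure of HepaRG cells (100 uM top, half-log steps, 0.5% DMSO); bidirectional fit against vehicle.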

Read-out in experiment [18]: solute carrier (SLC10A1), SLC10A1 (gene 6554)
The experiment can be described thus: LTEA_HepaRG_SLC10A1: Life Technologies and Expression Analysis (LTEA) Assay for solute carrier (SLC10A1) using HepaRG (AID 2283657; active = hit-call score of the fitted dose curve at least 0.9, where 1 is the maximum; inactive = score below 0.9). Particulars: mRNA level, 48 h; actives raise or lower the signal. The essentials: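 HepaRG cells (single lot) exposed 48 h in serum-free induction medium, 8-point half-log series from 100 uM top in 0.5% DMSO, duplicate. SLC10A1 mRNA by qRT-PCR normalised to ACTB, GAPDH, POLR2A; bidirectional fit versus DMSO.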

Read-out in experiment [19]: matrix metalloproteinase-1 (MMP1), MMP1 (gene 4312)
In words: LTEA_HepaRG_MMP1: Life Technologies and Expression Analysis (LTEA) Assay for matrix metalloproteinase-1 (MMP1) using HepaRG (AID 2283658; active = hit-call score of the fitted dose curve at least 0.9, where 1 is the maximum; inactive = score below 0.9). Particulars: mRNA level, 48 h; actives raise or lower the signal. The essentials: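 qRT-PCR (TaqMan, Fluidigm arrays) of MMP1 transcript, normalized against three housekeeping genes and fitted in both directions relative to 0.5% DMSO vehicle. Human HepaRG cultures received duplicate 48 h exposures across 8 points, highest 100 uM with half-log steps.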

Read-out in experiment [20]: Cytochrome P450 (CYP24A1_1), CYP24A1 (gene 1591)
In words: LTEA_HepaRG_CYP24A1_1: Life Technologies and Expression Analysis (LTEA) Assay for Cytochrome P450 (CYP24A1_1) using HepaRG (AID 2283671; active = hit-call score of the fitted dose curve at least 0.9, where 1 is the maximum; inactive = score below 0.9). Particulars: mRNA level, 48 h; actives raise or lower the signal. The gist of the method: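 Differentiated human HepaRG cells in serum-free induction medium, exposed 48 h in duplicate to eight half-log concentrations from 100 uM top, 0.5% DMSO. Transcript measured by TaqMan qRT-PCR, normalised to ACTB, GAPDH, POLR2A; bidirectional fitting versus DMSO.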

Inconclusive results are not listed. The source made the active and inactive calls. The calls were made as follows, unless noted: active = hit-call score of the fitted dose curve at least 0.9, where 1 is the maximum; inconclusive = response in the unintended direction; inactive = score below 0.9.

For the molecule `CN[C@H]1CC[C@@H](c2ccc(Cl)c(Cl)c2)c2ccc(S(N)(=O)=O)cc21`, the result in experiment [1], in [2], in experiment [3], in experiment [4], in experiment [5] and in experiment [6] was inactive. Moreover, the result in experiment [7], in [8], in experiment [9], in experiment [10], in experiment [11] and in [13] was inactive. Besides, the concentration at half-maximal activity (AC50) in [12] is 9.23 µM (active).

Take `NS(=O)(=O)c1cc2c(cc1Cl)NCNS2(=O)=O`: the result in [1], in experiment [2], in experiment [3], in experiment [14], in experiment [4] and in experiment [5] was inactive. Also, the molecule was called inactive in experiment [6], in experiment [7], in [8], in experiment [9] and in [10].

Consider `Cc1nc(-c2ccc3c(c2)CCN(CCC2CCC(NC(=O)/C=C/c4ccc(F)cc4)CC2)CC3)no1` (stereo unspecified), for which the molecule was called inactive in experiment [1], in experiment [2], in experiment [15], in experiment [3], in experiment [14] and in experiment [4]. Moreover, the call in [5], in experiment [6], in [7], in experiment [8], in experiment [9] and in experiment [10] was inactive. For the same molecule, in [13], the result was inactive.

Take `O=c1c(O)c(-c2ccc(O)c(O)c2)oc2cc(O)cc(O)c12`: the call in [1], in experiment [2], in experiment [15], in experiment [3], in experiment [4] and in [5] was inactive. The result in experiment [6], in experiment [7], in experiment [8], in experiment [9], in [10] and in [13] was inactive. The concentration at half-maximal activity (AC50) in [11] was 0.182 µM (active); in experiment [12], 27.1 µM (active).

As for `CCc1c(C(=O)NN2CCCCC2)nn(-c2ccc(Cl)cc2Cl)c1-c1ccc(Br)cc1`, the outcome in [1], in experiment [2], in experiment [15], in experiment [3], in [5] and in [6] was inactive. For the same molecule, the outcome in experiment [7], in [8] and in experiment [10] was inactive.

On to `Cc1ccc(Cl)cc1`, for which the outcome in [1], in [2], in experiment [15], in [3], in experiment [4] and in experiment [5] was inactive. In addition, the molecule was called inactive in experiment [16], in experiment [17], in [8], in [10], in experiment [18] and in experiment [19]. Further, the molecule was called inactive in [13] and in [20].

On to `Cc1ccc(C)c(C)c1`, for which the outcome in experiment [1], in experiment [2], in experiment [15], in [3], in [14] and in experiment [5] was inactive. Besides, the result in experiment [6], in experiment [7], in [17], in experiment [8], in experiment [9] and in experiment [10] was inactive. In addition, the result in experiment [18], in experiment [19], in experiment [13] and in [20] was inactive.

As to `COCCOC[C@H](CC1(C(=O)NC2CCC(C(=O)O)CC2)CCCC1)C(=O)Oc1ccc2c(c1)CCC2` (stereo partly specified), the molecule was classed as inactive in [1], in [2], in experiment [15], in experiment [3], in experiment [14] and in experiment [4]. Further, the molecule was called inactive in experiment [5], in [6], in experiment [7], in experiment [8], in [9] and in experiment [10]. Also, the outcome in [13] was inactive.

Regarding `CCCCCCCCCCO`, the call in [1], in experiment [15], in [3], in [14], in experiment [4] and in experiment [5] was inactive. Also, the outcome in experiment [6], in [7], in [9], in experiment [10] and in experiment [13] was inactive.

Consider `O=C(N[C@@H](Cc1ccccc1)[C@@H](O)C(=O)N1C[C@@H](O)[C@@H](O)C1)c1cc2cc(Cl)ccc2[nH]1`, for which the molecule was classed as inactive in experiment [1], in experiment [15], in [3], in [14], in experiment [4] and in [5]. Further, the outcome in experiment [6], in experiment [7], in experiment [8], in [9], in experiment [10] and in [13] was inactive.

In general, AC50 refers to the concentration at which the activity in the assay is half-maximal.
